{"source": "PubChem BioAssay (NCI)", "note": "Compounds without any hit were thinned out: in the full panel of roughly 79,000, 15% have a hit. The source made the active and inactive calls. No stated cut-off is given here; in the data, active means growth inhibition above about 70%; inactive means the rest."}
{"assay": "NCI Yeast Anticancer Drug Screen. Data for the sgs1 mgt1 strain (AID 161);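 further: 0% = growth of cultures given vehicle only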", "details": "S. cerevisiae sgs1 mgt1 strain, at 50.0 µM, active compounds read high", "in_short": "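Compounds are added to genetically altered yeast, and growth is compared with cultures given vehicle alone to give percent inhibition.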"}
{"compound": "O=[N+]([O-])c1ccc(O)c(C=NCCN=Cc2cc([N+](=O)[O-])ccc2O)c1.[Zn+2]", "growth inhibition": "-6.05% (inactive)"}
{"compound": "O=S(=O)(F)c1ccccc1C[P+](c1ccccc1)(c1ccccc1)c1ccccc1", "growth inhibition": "66% (inactive)"}
{"compound": "CC(=O)C(C(C)=O)C(C)=O.[Cr]", "growth inhibition": "-3.6% (inactive)"}
{"compound": "C/C=C\\CC1(C/C=C/C)C(=O)NC(=O)NC1=O", "growth inhibition": "-5.05% (inactive)"}
{"compound": "SCCS", "growth inhibition": "-14.6% (inactive)"}
{"compound": "CSC(=S)N(C)c1nc(=[N+](C)C)ss1", "growth inhibition": "-9.8% (inactive)"}
{"compound": "OCC(S)CS", "note": "(stereo not drawn)", "growth inhibition": "12.6% (inactive)"}
{"compound": "c1ccc2c(C3NCCc4[nH]cnc43)cccc2c1", "note": "(stereo not drawn)", "growth inhibition": "-9.45% (inactive)"}
{"compound": "COP(=O)(OC)C1(c2ccccc2)C2C3CCC(C3)C21", "note": "(stereo not drawn)", "growth inhibition": "2.65% (inactive)"}
{"compound": "c1ccc(P2c3ccccc3Oc3ccccc32)cc1", "growth inhibition": "42.2% (inactive)"}
{"compound": "O=C(O)C(F)F", "growth inhibition": "-18.2% (inactive)"}
{"compound": "CC(=O)C(CN1CCCCC1)C(c1ccccc1)c1c(O)c2ccccc2oc1=O", "note": "(stereo not drawn)", "growth inhibition": "9.25% (inactive)"}
{"compound": "CC(C)(O)OC1COC(C2CS2)C1O", "note": "(stereo not drawn)", "growth inhibition": "3.95% (inactive)"}
{"compound": "C=C1[C@@H](C)[C@H]2[C@H](Cc3ccccc3)NC(=O)[C@]23OC(=O)/C=C/[C@H](O)CCC[C@@H](C)C/C=C/[C@H]3[C@@H]1O", "growth inhibition": "24.6% (inactive)"}
{"compound": "[C-]#[O+].[C-]#[O+].[Ir].[O-]c1cccc2cccnc12", "growth inhibition": "-4.6% (inactive)"}
{"compound": "OC1CCN(C2(c3ccccc3)CCCCC2)CC1", "growth inhibition": "-1.85% (inactive)"}
{"compound": "CCC(=O)C(CC(C)[N+](C)(C)C)(c1ccccc1)c1ccccc1", "note": "(stereo not drawn)", "growth inhibition": "-4.6% (inactive)"}
{"compound": "[C-]#[N+]CS(=O)(=O)c1ccc(C)cc1", "growth inhibition": "-7.3% (inactive)"}
{"compound": "CC1OC(OC2CCC3(C=O)C4CCC5(C)C(C6=CC(=O)OC6)CCC5(O)C4CCC3(O)C2)C(O)C(O)C1O", "note": "(stereo not drawn)", "growth inhibition": "-5.65% (inactive)"}
{"compound": "COC(=O)C1=C(C)NC(C)=C2C(=O)Oc3ccccc3C12", "note": "(stereo not drawn)", "growth inhibition": "-7.5% (inactive)"}
{"compound": "CC[N+](CC)(CC)CC#CC[N+](CC)(CC)CC", "growth inhibition": "14.3% (inactive)"}
{"compound": "OC1(c2ccccc2)N=C(c2ccccc2)c2ccccc2-n2cccc21", "note": "(stereo not drawn)", "growth inhibition": "-14.5% (inactive)"}
{"compound": "O=P(O)(O)SP(=O)(O)O.[Mn]", "growth inhibition": "-1.9% (inactive)"}
{"compound": "CC1(C)N=C(N)N=C(N)N1c1ccc(CCCCCCc2ccc(S(=O)(=O)F)cc2)cc1", "growth inhibition": "99.5% (active)"}
{"compound": "O=C(O)CNCP(=O)(O)O", "growth inhibition": "-52.1% (inactive)"}
{"compound": "C/C=C1\\C[C@@H]2C(OC)Nc3cc(O)c(OC)cc3C(=O)N2C1", "note": "(stereo partly drawn)", "growth inhibition": "84% (active)"}
{"compound": "CC(=O)CP(=O)(O)O", "growth inhibition": "-0.15% (inactive)"}
{"compound": "CCC1(C/C=C/Cl)C(=O)NC(=O)NC1=O", "growth inhibition": "-29.5% (inactive)"}
{"compound": "Cc1nc2ccccc2c(=O)n1-c1ccccc1Cl", "growth inhibition": "-6.75% (inactive)"}
{"compound": "N.N.N.N.N.N#Cc1nn[n-]n1.[Cl-].[Co+3]", "growth inhibition": "16.8% (inactive)"}
{"compound": "O=NNc1cnc2ccccc2n1", "growth inhibition": "-9.75% (inactive)"}
{"compound": "CC(=O)Nc1cc([As](C)(=O)O)ccc1O", "growth inhibition": "1.95% (inactive)"}
{"compound": "COP(=O)(OC)C(O)C(Br)(Br)Br", "note": "(stereo not drawn)", "growth inhibition": "45.2% (inactive)"}
{"compound": "COc1ccc(C(=O)O[C@H]2CC[C@@]3(C)[C@@H]4CC[C@H]5[C@]6(O)C[C@H](O)[C@@]7(O)[C@@H](CN8C[C@@H](C)CC[C@H]8[C@@]7(C)O)[C@]6(O)C[C@@]53OC24O)cc1OC", "growth inhibition": "-28.9% (inactive)"}
{"compound": "O=C1OC(=O)C2CC3C(CC12)C1(Cl)C(Cl)=C(Cl)C3(Cl)C1(Cl)Cl", "note": "(stereo not drawn)", "growth inhibition": "-13.1% (inactive)"}
{"compound": "CNC(=O)N1CN(c2ccccc2)C2(CCN(Cc3ccccc3)CC2)C1=O", "growth inhibition": "-15.9% (inactive)"}
{"compound": "CCCCC(=O)[O-].N.N.N.N.N.[Co+3].[O-][Cl+3]([O-])([O-])[O-]", "growth inhibition": "-18.4% (inactive)"}
{"compound": "CCCCP(=O)(CCCC)CCCC.CCCCP(=O)(CCCC)CCCC.CCCCP(=O)(CCCC)CCCC.CCCCP(=O)(CCCC)CCCC.[Mn+2].[O-][Cl+3]([O-])([O-])O", "growth inhibition": "-24.6% (inactive)"}
{"compound": "Cc1ccc2[nH]cc(CCN)c2c1", "growth inhibition": "-5.4% (inactive)"}
{"assay": "NCI Yeast Anticancer Drug Screen. Data for the cln2 rad14 strain (AID 165);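 further: 0% = growth equal to vehicle treated cultures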", "details": "S. cerevisiae cln2 rad14 strain, at 50.0 µM, active compounds read high", "in_short": "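Readout is yeast growth inhibition versus vehicle-treated controls, using a strain with cln2 and rad14 alterations exposed to compound.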"}
{"compound": "O=[N+]([O-])c1ccc(O)c(C=NCCN=Cc2cc([N+](=O)[O-])ccc2O)c1.[Zn+2]", "growth inhibition": "-15.8% (inactive)"}
{"compound": "O=S(=O)(F)c1ccccc1C[P+](c1ccccc1)(c1ccccc1)c1ccccc1", "growth inhibition": "66.7% (inactive)"}
{"compound": "CC(=O)C(C(C)=O)C(C)=O.[Cr]", "growth inhibition": "11.1% (inactive)"}
{"compound": "C/C=C\\CC1(C/C=C/C)C(=O)NC(=O)NC1=O", "growth inhibition": "-17.6% (inactive)"}
{"compound": "SCCS", "growth inhibition": "-5.6% (inactive)"}
{"compound": "CSC(=S)N(C)c1nc(=[N+](C)C)ss1", "growth inhibition": "-32.4% (inactive)"}
{"compound": "OCC(S)CS", "note": "(stereo not drawn)", "growth inhibition": "2.9% (inactive)"}
{"compound": "c1ccc2c(C3NCCc4[nH]cnc43)cccc2c1", "note": "(stereo not drawn)", "growth inhibition": "-18.3% (inactive)"}
{"compound": "COP(=O)(OC)C1(c2ccccc2)C2C3CCC(C3)C21", "note": "(stereo not drawn)", "growth inhibition": "-7% (inactive)"}
{"compound": "c1ccc(P2c3ccccc3Oc3ccccc32)cc1", "growth inhibition": "42.6% (inactive)"}
{"compound": "O=C(O)C(F)F", "growth inhibition": "-31% (inactive)"}
{"compound": "CC(=O)C(CN1CCCCC1)C(c1ccccc1)c1c(O)c2ccccc2oc1=O", "note": "(stereo not drawn)", "growth inhibition": "26.2% (inactive)"}
{"compound": "CC(C)(O)OC1COC(C2CS2)C1O", "note": "(stereo not drawn)", "growth inhibition": "34.8% (inactive)"}
{"compound": "C=C1[C@@H](C)[C@H]2[C@H](Cc3ccccc3)NC(=O)[C@]23OC(=O)/C=C/[C@H](O)CCC[C@@H](C)C/C=C/[C@H]3[C@@H]1O", "growth inhibition": "39% (inactive)"}
{"compound": "[C-]#[O+].[C-]#[O+].[Ir].[O-]c1cccc2cccnc12", "growth inhibition": "12.7% (inactive)"}
{"compound": "OC1CCN(C2(c3ccccc3)CCCCC2)CC1", "growth inhibition": "-4.25% (inactive)"}
{"compound": "CCC(=O)C(CC(C)[N+](C)(C)C)(c1ccccc1)c1ccccc1", "note": "(stereo not drawn)", "growth inhibition": "3.35% (inactive)"}
{"compound": "[C-]#[N+]CS(=O)(=O)c1ccc(C)cc1", "growth inhibition": "11.1% (inactive)"}
{"compound": "CC1OC(OC2CCC3(C=O)C4CCC5(C)C(C6=CC(=O)OC6)CCC5(O)C4CCC3(O)C2)C(O)C(O)C1O", "note": "(stereo not drawn)", "growth inhibition": "13.5% (inactive)"}
{"compound": "COC(=O)C1=C(C)NC(C)=C2C(=O)Oc3ccccc3C12", "note": "(stereo not drawn)", "growth inhibition": "6.6% (inactive)"}
{"compound": "CC[N+](CC)(CC)CC#CC[N+](CC)(CC)CC", "growth inhibition": "1.45% (inactive)"}
{"compound": "OC1(c2ccccc2)N=C(c2ccccc2)c2ccccc2-n2cccc21", "note": "(stereo not drawn)", "growth inhibition": "0.75% (inactive)"}
{"compound": "O=P(O)(O)SP(=O)(O)O.[Mn]", "growth inhibition": "-30.2% (inactive)"}
{"compound": "CC1(C)N=C(N)N=C(N)N1c1ccc(CCCCCCc2ccc(S(=O)(=O)F)cc2)cc1", "growth inhibition": "99% (active)"}
{"compound": "O=C(O)CNCP(=O)(O)O", "growth inhibition": "-15.1% (inactive)"}
{"compound": "C/C=C1\\C[C@@H]2C(OC)Nc3cc(O)c(OC)cc3C(=O)N2C1", "note": "(stereo partly drawn)", "growth inhibition": "56.9% (inactive)"}
{"compound": "CC(=O)CP(=O)(O)O", "growth inhibition": "-55.9% (inactive)"}
{"compound": "CCC1(C/C=C/Cl)C(=O)NC(=O)NC1=O", "growth inhibition": "-38.5% (inactive)"}
{"compound": "Cc1nc2ccccc2c(=O)n1-c1ccccc1Cl", "growth inhibition": "12.9% (inactive)"}
{"compound": "N.N.N.N.N.N#Cc1nn[n-]n1.[Cl-].[Co+3]", "growth inhibition": "24.4% (inactive)"}
{"compound": "O=NNc1cnc2ccccc2n1", "growth inhibition": "-5.4% (inactive)"}
{"compound": "CC(=O)Nc1cc([As](C)(=O)O)ccc1O", "growth inhibition": "-41.5% (inactive)"}
{"compound": "COP(=O)(OC)C(O)C(Br)(Br)Br", "note": "(stereo not drawn)", "growth inhibition": "34.8% (inactive)"}
{"compound": "COc1ccc(C(=O)O[C@H]2CC[C@@]3(C)[C@@H]4CC[C@H]5[C@]6(O)C[C@H](O)[C@@]7(O)[C@@H](CN8C[C@@H](C)CC[C@H]8[C@@]7(C)O)[C@]6(O)C[C@@]53OC24O)cc1OC", "growth inhibition": "6.4% (inactive)"}
{"compound": "O=C1OC(=O)C2CC3C(CC12)C1(Cl)C(Cl)=C(Cl)C3(Cl)C1(Cl)Cl", "note": "(stereo not drawn)", "growth inhibition": "-5.4% (inactive)"}
{"compound": "CNC(=O)N1CN(c2ccccc2)C2(CCN(Cc3ccccc3)CC2)C1=O", "growth inhibition": "-2.8% (inactive)"}
{"compound": "CCCCC(=O)[O-].N.N.N.N.N.[Co+3].[O-][Cl+3]([O-])([O-])[O-]", "growth inhibition": "21.4% (inactive)"}
{"compound": "CCCCP(=O)(CCCC)CCCC.CCCCP(=O)(CCCC)CCCC.CCCCP(=O)(CCCC)CCCC.CCCCP(=O)(CCCC)CCCC.[Mn+2].[O-][Cl+3]([O-])([O-])O", "growth inhibition": "-17.5% (inactive)"}
{"compound": "Cc1ccc2[nH]cc(CCN)c2c1", "growth inhibition": "21.8% (inactive)"}
